The list is not random: actives were taken first. Their share in the collection is about 0.45%.
EPAC2 antagonist = antagonists of human EPAC2. Potency, µM (titrated, usually from 114 µM), without a hit: at the highest dose activity, negative = inhibition, most hits filed as inhibitors. EPAC2 GEF exchange of Rap1B-BODIPY-GDP, fluorescence. Q8WZA2. 360,000 tested, 0.18% active; also: % is scaled to controls: 0 for no effect and ±100 for the full control effect; nearly all actives have a fitted effect of over 45% in size
USP1 inh = inhibitors of human USP1/UAF1 deubiquitinase; 390,000 tested, 0.23% active; O94782; Potency, µM (series often up to 57.1 µM), for the others: top-dose activity change, negative = inhibition, actives largely listed as inhibitors; recombinant USP1/UAF1, Ub-Rhodamine cleavage fluorescence; AID 743255; also: % is scaled to controls: 0 for no effect and ±100 for the full control effect; nearly all actives have a fitted effect of over 60% in size
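1 nM enzyme complex + cpd, 15 min RT; start with Ub-Rho 150nM final; kinetic fluorescence ex 480/em 540, 6 reads q60 s. Buffer 50mM HEPES pH 7.8, 0.5mM EDTA, 0.1 mg/ml BSA, 1mM TCEP, 0.01% Tween-20.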
EPAC1 antagonist = blocks human EPAC1 exchange factor | O95398 | AID 720709 | Potency, µM (titrated, usually from 115 µM), without a hit: top-dose activity change, negative = inhibition, actives largely listed as inhibitors | EPAC1 GEF assay, Rap1b-BODIPY-GDP exchange fluorescence | 360,000 tested, 0.14% active;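 also: plate controls were vehicle for no effect and positive control for full effect; nearly all actives have a fitted effect of over 50% in size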
EPAC2 ag = activates human EPAC2 exchange factor; Q8WZA2; EPAC2 activation, biochemical qHTS; response scale: 100% = 6.5 mM cAMP response; Potency, µM (titrated, usually from 154 µM), without a hit: top-dose activation, most hits filed as activators; 360,000 tested, 0.079% active; also: nearly all actives have a fitted effect of over 50% in size
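Setup: EPAC2 100 nM, labeled Rap1B complex 250 nM, free GDP 50 uM. Compound titrations pinned in, brief spin, 5 min room temperature incubation. Kinetic fluorescence read over 30 min, normalized to 6.5 mM cAMP.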
EPAC1 ag = activates human EPAC1 exchange factor. EPAC1 agonist qHTS, biochemical assay; response scale: 100% = response to 6.5 mM cAMP. Potency, µM (titrated, usually from 154 µM), for the others: at the highest dose activation, usual class: activators. 360,000 tested, 0.073% active; also: nearly all actives have a fitted effect of over 60% in size
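Read-out is the fluorescence drop as BODIPY-GDP leaves Rap1B (480 nm excitation, 540 nm emission), recorded every 5 minutes over 30 minutes. Reactions held 100 nM EPAC1, 250 nM Rap1B–BODIPY-GDP and 50 uM GDP, with 6.5 mM cAMP setting full activation.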
USP2a block = USP2a (human) protease inhibition; 330,000 tested, 0.01% active; Potency, µM (top dose mostly 38.3 µM), without a hit: at the top dose activity change, negative = inhibition, most hits filed as inhibitors; O75604; USP2 core, Ub-CHOP2 coupled fluorogenic reporter, 485/531; AID 463254;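 also: plate controls were DMSO wells for no effect and full inhibition by NEM control for full effect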
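Deubiquitinase activity read as fluorescence (485/531 nm) after Ub-CHOP2 cleavage activates the enterokinase reporter on its substrate; USP2 core 10nM, Ub-CHOP2 and substrate 25nM each, 30min compound preincubation then 60min RT; data normalized to NEM, curves fitted.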
Starred values were filed as active, the others as inactive; i = inactive; u = inconclusive; x = no result given; ! = repeats disagree. Calls follow the shape of the dose curve; as a rule, active = well fitted curve in the direction sought with a large enough effect; inconclusive = small, poorly fitted or top-dose-only effect, or another doubt; inactive = no such curve, though single readings can be large; an effect the other way counts as inactive or inconclusive. Potency is read from the fitted curve at half-maximal effect.

SMILES	EPAC2 antagonist	USP1 inh	EPAC1 antagonist	EPAC2 ag	EPAC1 ag	USP2a block
CC(Oc1ccc(Cl)cc1Cl)C(=O)Nc1ccncc1 (stereo not drawn)	1%	-14%	5%	1%	-3%	1%
COc1ccc(-c2cc(C(=O)Nc3cccc(O)c3)on2)cc1OC	x	-5%	x	x	x	x
O=C(N/N=C\c1c(O)ccc2ccccc12)c1ccc(S(=O)(=O)N2CCCCC2)cc1	28%	u	-22%	100µM*	1%	4%
CC(C)CSC1=NSC2=NC(=O)/C(=C\c3ccccc3)C(=N)N12	13%	-8%	-18%	-2%	-15%	2%
Cc1ccnc(N/C=C(\C#N)c2nc(-c3cccc(Br)c3)cs2)c1	21%	22µM*	36%	21%	u	u
O=C1NC(=Nc2ccccc2)S/C1=C\C=C\c1ccco1	4%	-19%	u	0%	-1%	5.6µM*
O=C(Cn1nc(Cc2ccncc2)c2ccccc2c1=O)N1CCc2ccccc2C1	0%	28µM*	-6%	14%	-7%	0%
CCCN1C(=O)/C(=C/C=C2\N(CC)c3ccccc3C2(C)C)SC1=S	21%	75%	17%	-12%	22%	11%
CC[n+]1c(/C=C/C=C/N(C(C)=O)c2ccccc2)sc2cc(OC)ccc21	46%	28µM*	141%	u	100µM*	29%
COc1ccccc1/C=C/C=c1\sc2nc(=O)c(Cc3ccccc3)nn2c1=O	6%	-16%	35µM*	u	8%	-8%
Cc1ccccc1C(=O)OCc1cc(=O)n2nc(C3CC3)sc2n1	x	-3%	x	x	x	x
CCN=c1scc(C)n1/N=C/c1ccc(O)c(O)c1O	-2%	-20%	45µM*	-6%	-14%	-8%
C[n+]1c(-c2ccccc2)cc2c(=Cc3ccc([N+](=O)[O-])cc3)c3ccccc3n21	0%	3.5µM*	-1%	10%	12%	x
Nc1ccc2cc3[nH]c4cc(N)ccc4c3nc2c1	231%	u	i	56µM*	89µM*	x
CCN(CC)S(=O)(=O)c1ccc(O)c(C(=O)OCC(=O)N2CCCc3ccccc32)c1	0%	-19%	11%	11%	5%	x
COc1ccccc1Cc1c(-c2ccc(C#N)cc2)nc2ccc(C)cn12	-10%	x	-14%	9%	4%	x
COc1cccc(N2CCN(C(=O)CN3C(=O)COc4ccc(S(=O)(=O)N5CCC(C)CC5)cc43)CC2)c1	x	-29%	x	x	x	x
CCc1ccc(S(=O)(=O)/N=C2\C=C(NS(=O)(=O)c3ccccc3)C(=O)c3ccccc32)cc1	u	25µM*	u	15%	-7%	-9%
O=C([C@H]1O[C@@H](n2ccc(=O)[nH]c2=O)[C@H](O)[C@@H]1O)N1CCC(F)(F)CC1	11%	x	15%	-2%	-2%	x
CCc1cc(CNC(=O)C2CCC(=O)N(Cc3ccccc3F)C2)on1 (stereo not drawn)	2%	-25%	16%	-3%	-3%	x
CCC(=O)N1CCCC(C)(C(=O)NS(=O)(=O)c2cccs2)C1 (stereo not drawn)	2%	x	-15%	-10%	7%	x
Cc1ccc(S(=O)(=O)Oc2cccc(/C=N/n3cnnc3)c2)cc1	3%	-5%	2%	5%	-2%	4%
CC(C)(C)c1ccc(C(=O)NCC2CCCN2S(=O)(=O)c2ccccc2)cc1 (stereo not drawn)	-25%	-18%	u	-4%	45µM*	0%
COc1cc(/C=C2\COC/C(=C\c3ccc(O)c(OC)c3)C2=O)ccc1O	-13%	-22%	89µM*	7%	3%	-1%
Cc1ccc(NC(=S)/C(C#N)=C2/Nc3ccccc3S2)cc1	20µM*	-19%	u	-5%	2%	x
